15-hLO inh = blocks human 15-lipoxygenase activity; purified 15hLO-1, xylenol orange hydroperoxide absorbance; P16050; AID 887; Potency, µM (doses to about 57.1 µM), most hits filed as inhibitors; hit rate 1.4% among 74,000; further: nearly all actives have a fitted effect of over 55% in size
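Purified human 15hLO-1 (40 nM final) in 25 mM Hepes pH 7.5, 0.01% Triton X-100 was preincubated with compound 15 min at room temperature, then reacted 6 min with 50 uM arachidonic acid; hydroperoxide detected by Fe-XO, 573/405 nm absorbance ratio.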
Tau filament bind = binds recombinant human tau filaments; Potency, µM (highest dose often 57.1 µM); hit rate 2% among 71,000; recombinant tau filaments, thioflavin S fluorescence, 15 h; filaments grown with octadecylsulfate alongside compound;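 further: actives lower thioflavin S fluorescence by blocking filaments or displacing dye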
Target sequence (P10636 whole entry, looked up): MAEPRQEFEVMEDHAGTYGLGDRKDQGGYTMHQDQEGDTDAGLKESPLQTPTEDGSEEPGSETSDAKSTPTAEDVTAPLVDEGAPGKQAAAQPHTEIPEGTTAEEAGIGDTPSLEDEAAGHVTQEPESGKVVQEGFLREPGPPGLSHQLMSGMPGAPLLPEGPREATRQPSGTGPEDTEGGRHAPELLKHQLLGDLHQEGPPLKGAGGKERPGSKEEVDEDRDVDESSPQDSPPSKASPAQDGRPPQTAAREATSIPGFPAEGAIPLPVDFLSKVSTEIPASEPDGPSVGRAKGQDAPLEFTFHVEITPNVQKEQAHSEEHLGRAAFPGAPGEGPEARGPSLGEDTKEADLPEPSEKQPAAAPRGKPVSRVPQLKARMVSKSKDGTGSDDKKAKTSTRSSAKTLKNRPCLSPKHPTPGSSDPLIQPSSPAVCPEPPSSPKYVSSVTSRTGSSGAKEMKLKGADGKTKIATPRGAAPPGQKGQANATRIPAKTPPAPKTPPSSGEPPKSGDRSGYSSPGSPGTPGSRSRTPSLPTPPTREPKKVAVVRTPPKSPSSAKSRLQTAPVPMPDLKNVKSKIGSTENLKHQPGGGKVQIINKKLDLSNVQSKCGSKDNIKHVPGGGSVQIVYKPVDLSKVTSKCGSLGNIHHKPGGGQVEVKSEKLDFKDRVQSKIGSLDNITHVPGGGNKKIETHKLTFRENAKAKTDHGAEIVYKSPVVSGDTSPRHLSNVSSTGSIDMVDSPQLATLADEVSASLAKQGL
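Thioflavine S fluorescence (ex 450, em 510 nm) reports filaments formed from 1 uM human tau plus 30 uM ODS over 15 h at 37 C (10 mM HEPES pH 7.4, 100 mM NaCl, 5 mM DTT); compounds displacing dye or blocking filaments lower signal.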
ERK AVP block = blocks ERK signaling stimulated by vasopressin; HEK293-V1b, vasopressin-stimulated pERK AlphaScreen; Potency, µM (highest dose often 57.5 µM), hits mostly inhibitors; hit rate 0.99% among 72,000; AID 995; further: nearly all actives have a fitted effect of over 55% in size
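HEK293 cells stably expressing V1b receptor, seeded overnight in 1% FBS, were treated with compounds for 30 min at 37C, then stimulated 5 min with 25 nM vasopressin; phospho-ERK read by AlphaScreen SureFire after lysis.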
Luciferase inh = firefly luciferase inhibition; P08659; purified firefly luciferase, luminescence, 8 min; Potency, µM (titrated, usually from 57.1 µM), actives largely listed as inhibitors; hit rate 2.2% among 72,000; AID 411; further: nearly all actives have a fitted effect of over 40% in size
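qHTS concentration-response profiling: light output of P. pyralis luciferase with luciferin and 10 uM ATP, imidazole buffer pH 7.2. Read by luminescence after 8-min room-temperature incubation.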
Bst PK mod = pyruvate kinase (B. stearothermophilus) modulation; AID 361; Potency, µM; hit rate 1.2% among 51,000; purified pyruvate kinase, luminescence ATP production; ribose 5-phosphate activator present at AC10; in the data active means potency below about 11 µM; inconclusive means mostly about 12 µM to 25 µM;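 the screen sought inhibitors and activators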
Hsp90 Hop PPI = changes Hsp90-Hop TPR2A binding signal, up or down. AlphaScreen TPR2A-His6 binding biotin-Hsp90 C-terminal peptide. Potency, µM (series often up to 57 µM). hit rate 0.44% among 71,000; active means well fitted curve in either direction with a large enough effect; inconclusive means small, poorly fitted or top-dose-only effect, or another doubt
A number is an active result; i = inactive; ? = inconclusive; nt = no result shown; [ ] = remark or other dose. Compounds with a hit are over-represented: about 6.1% of the library has one in this group of screens. Unless noted, the call rests on the fitted dose curve; in most records, active means well fitted curve in the direction sought with a large enough effect; inconclusive means small, poorly fitted or top-dose-only effect, or another doubt; inactive means no such curve, though single readings can be large; an effect the other way counts as inactive or inconclusive.

SMILES	15-hLO inh	Tau filament bind	ERK AVP block	Luciferase inh	Bst PK mod	Hsp90 Hop PPI
CC(CCc1ccccc1)NC(=O)C1CCN(C(=O)c2sccc2-n2cccc2)CC1 (stereo not given)	i	i	i	i	nt	i
CCCCN(CC)CCNS(=O)(=O)c1cccc2cccnc12	?	i	nt	i	nt	i
CC(=O)Nc1ccc2nc(-c3ccccn3)[nH]c2c1	i	i	i	12.6µM	?	?
CC1CCC2C(=O)N3C(CCC(C)[C@H]3c3ccccc3Br)C(=O)N2C1c1ccccc1Br (stereo not given in full)	i[11.4 µM]	nt	i[11.5 µM]	nt	nt	nt
COC(=O)C1C(=O)C2=C(CC1C)NC(C)=C(C(=O)OC1CCCCC1)C2c1ccc(N(C)C)cc1 (stereo not given)	15.8µM	25.1µM	i	i	i	?
CC(=O)c1sc(Nc2nc3ccc(F)cc3s2)nc1C	i	i	i	16µM	?	i
Cc1ccccc1-c1nccc(Nc2ccc(F)cc2)n1	i	i	i	i[2.29 µM]	nt	i
COC(=O)N1CC=CC1(C)C(=O)NCc1ccc(C)o1 (stereo not given)	i	i	i	nt	nt	i
CC1(C)CCC(NC(=O)[C@H](N)CCC(=O)O)CC1	i	i	i	i	nt	i
O=C(Nc1ccc(N2CCN(C(=O)c3ccccc3)CC2)c(Cl)c1)c1ccco1	i	i	?	i	nt	i
Clc1cc(Cl)c(OCc2nc(-c3ccccn3)no2)cc1Cl	i	i	i	13µM	i	i
CCNc1nc(NCC)n2c(SCc3nc4ccccc4c(=O)[nH]3)nnc2n1	i	i	i	i	7	i
Nc1ccc2ncccc2c1	i	i	i	i	i	i
CO[C@@H]1C[C@H](O[C@H]2[C@@H](C)[C@H](O[C@@H]3O[C@@H](C)C[C@@H](N(C)C)[C@@H]3OC(C)=O)[C@H](C)C[C@]3(CO3)C(=O)[C@H](C)[C@H](OC(C)=O)[C@H](C)[C@H](C)OC(=O)[C@@H]2C)O[C@H](C)[C@@H]1OC(C)=O	i	i	i	i	nt	i
COC(=O)C1C(=O)c2c([nH]c(C(=O)OC3CCCC3C)c2C)CC1C (stereo not given)	i	i	31.6µM	10µM	nt	i
Nc1nnc(-c2ccco2)s1	i	i	i	i	nt	i
Cc1ccc(NC(=O)COC(=O)c2ccc3c(c2)NC(=O)C2CCCN32)cc1 (stereo not given)	i	i	i	i	i	i
COc1ccc(C(=O)Nc2cccc(OC)c2)cc1	i	i	i	7.9µM	nt	i
Cc1cc(N2CCC(C)CC2)n2ncc(-c3ccccc3)c2n1	i	i	i	15.8µM	?	?
O=C(O)c1cc2c(cc1S(=O)(=O)O)[C@H]1[C@@H]([C@H]3[C@H]2[C@@]2(Cl)C(Cl)=C(Cl)[C@]3(Cl)C2(Cl)Cl)[C@]2(Cl)C(Cl)=C(Cl)[C@@]1(Cl)C2(Cl)Cl	5.01µM	i[11.4 µM]	i[11.5 µM]	i[11.4 µM]	nt	i[11 µM]
O=S(=O)(NC1CCCCCC1)c1cccc2cccnc12	i	i	i	i	11	i
C[C@@H]1CC[C@H]2C(=O)N3[C@@H](CC[C@@H](C)[C@@H]3c3ccc(Br)cc3)C(=O)N2[C@@H]1c1ccc(Br)cc1	?	nt	i[11.5 µM]	i[11.4 µM]	nt	nt
O=C(Nc1ccc2c(c1)OCCO2)C1CCCN1S(=O)(=O)c1ccc(Cl)cc1 (stereo not given)	i	i	i	i	11	i
COc1ccc(O[C@H]2C=C[C@@H](c3ccccc3)O[C@H]2COC(=O)CC/C(C)=N/OCC[C@@H]2C=C[C@H](OC(C)=O)[C@H](COC(C)=O)O2)cc1	i[11.4 µM]	nt	i[11.5 µM]	i[11.4 µM]	nt	nt
CC(=O)OCC(=O)[C@]12OC(C)(C)O[C@@H]1C[C@H]1[C@H]3CC=C4C[C@@H](O)CC[C@]4(C)[C@H]3CC[C@]12C	i[11.4 µM]	i[11.4 µM]	i[11.5 µM]	i[11.4 µM]	nt	?
SMILES	15-hLO inh	Tau filament bind	ERK AVP block	Luciferase inh	Bst PK mod	Hsp90 Hop PPI
Cc1n[nH]c(C)c1-c1nc2ccccc2[nH]1	i	i	i	i	i	i
CNC1=C(Br)C(=O)c2ccncc2C1=O	i	16µM	?	nt	nt	?
O=c1c(CCc2ccccc2)nc2cnc(Oc3cccc(Cl)c3)nc2n1C[C@H]1CCCO1	i	i	i	i[11.4 µM]	nt	i
Cc1cc(N2CCN(S(=O)(=O)c3ccccc3)CC2)c2ccccc2n1	i[11.4 µM]	i[11.4 µM]	31.6µM	i	nt	i[11 µM]
COc1ccc(C(=O)Nc2cc(C)on2)cc1	i[11.4 µM]	i[11.4 µM]	i	10µM	nt	i[11 µM]
COc1ccc2sc(NC(=O)c3ccco3)nc2c1	i	i	i	7.9µM	5.4	i
NCC(=O)Nc1ccccc1	i[11.4 µM]	i[11.4 µM]	i[11.5 µM]	i[11.4 µM]	nt	i[11 µM]
CCCn1c(=N)c(C(=O)NCc2ccc3c(c2)OCO3)cc2c(=O)n3cccc(C)c3nc21	i	1.6µM	i	i	nt	i
C#CCCCO/N=C1/[C@H]2O[C@@H]2[C@@H](O)[C@H]2[C@H]1CCn1c(=O)n([C@@H](CC)c3ccccc3)c(=O)n12	?	nt	i[11.5 µM]	i[11.4 µM]	nt	nt
Cc1onc(-c2ccccc2)c1C(=O)OCC(=O)c1ccccc1	?	i	i	i	i	?
COc1ccc2[nH]cc(CCNc3ncnc4ccc(-c5c(C)noc5C)cc34)c2c1	i	i	i	i[2.29 µM]	nt	i
COc1ccc2nc(N3CCC(C)CC3)c(C#N)cc2c1	i	i	i	i	nt	25µM
Cc1ccc(CNC(=O)CN(C)S(=O)(=O)c2cccc3nsnc23)cc1	i	i	i	i	nt	i
Nc1ccn([C@H]2O[C@H](CO)[C@@H]3[O][Sn]([c]4ccccc4)([c]4ccccc4)[O][C@H]32)c(=O)n1	i[11.4 µM]	i[11.4 µM]	i[11.5 µM]	i[11.4 µM]	nt	i[11 µM]
COc1ccc(CNc2oc(-c3ccccc3)nc2C#N)cc1	i	i	32µM	i	nt	i[2.3 µM]
CCN1CCN(Cc2ccc(NC(=O)Nc3ccccc3OC)cc2)CC1	3.2µM	i	i	?	nt	?
COC(=O)N1[C@H](C)C=C[C@]1(Cc1ccccc1)C(=O)NCc1ccccn1	?	i	i	nt	nt	i
N#Cc1nc(-c2ccc(OCc3ccccc3)cc2)oc1N1CCC(C(N)=O)CC1	?	i	i	i	4.9	i
Cc1noc(C)c1COC(=O)CCN1c2ccccc2Sc2ccccc21	i	20µM	i	i	nt	i
CC1=C/C(=C\c2ccc3c(c2)OCO3)C(=O)S1	?	25.1µM	i	i	i	i
Cc1ccnc(NC(=O)Nc2ccc(F)cc2)c1	i	i	i	10µM	nt	?
COc1ccc(-c2nc(C#N)c(NCc3ccc(F)cc3)o2)cc1OC	i	i	25µM	i	i	i
Cc1ccc(S(=O)(=O)N[C@H]2COC(=O)C/C=C\[C@@H](C)[C@H](NS(=O)(=O)c3ccc(C)cc3)COC(=O)C/C=C\[C@H]2C)cc1	i[11.4 µM]	nt	i[11.5 µM]	i[11.4 µM]	nt	nt
COc1ccc(-c2nc(-c3ccc(Br)cc3)no2)c(OC)c1	i	i	i	2.5µM	6.3	i
CCc1ccc(OC(=O)c2ccn(CC)n2)cc1	i	i	i	13µM	?	i
SMILES	15-hLO inh	Tau filament bind	ERK AVP block	Luciferase inh	Bst PK mod	Hsp90 Hop PPI
NC(=S)N/N=C\c1c[nH]c2ccccc12	i[11.4 µM]	i[11.4 µM]	i[11.5 µM]	i[11.4 µM]	nt	i[11 µM]
C=C1C(=O)O[C@H]2C[C@@]3(C)CCCC(=C)[C@@H]3C[C@H]12	nt	i	nt	i[11.4 µM]	nt	i
O=C(Nc1ccc2nccnc2c1)c1cnccn1	i	i	i	i	i	i
Nc1nc2c(c(=O)[nH]1)N[C@H](CCNc1ccc(C(=O)O)cc1)CN2	i[11.4 µM]	i[11.4 µM]	i[11.5 µM]	i[11.4 µM]	nt	i[11 µM]
Cc1cc(C)c(NC(=O)c2cc3c(nc4sccn43)s2)c(C)c1	i	i	i	i	i	i
O=C(Nc1ccc(N2CCN(C(=O)c3ccco3)CC2)c(Cl)c1)c1cc2ccccc2o1	i	i	7.9µM	i	i	i
O=C(Nc1cccc(OC(=O)c2ccco2)c1)c1ccco1	i	i	i	i	i	i
CCC1=C2CC[C@H]3C(=O)N(c4ccccc4)C(=O)[C@H]3[C@H]2[C@@]2(Cc3ccccc3)C(=NCC3CC3)OC(=O)N2C1=O	nt	nt	i	nt	nt	nt
CCc1nn2c(=O)cc(N3CCN(c4cc(C)nc5ccccc45)CC3)nc2s1	i	i	i	i	i	i
